Here are results for twelve compounds from PubChem BioAssay (NCATS).

Inconclusive results are not listed. Calls of active or inactive are those of the source. Calls come from the whole dose curve; as a rule, active = well fitted curve in the direction sought with a large enough effect; inconclusive = small, poorly fitted or top-dose-only effect, or another doubt; inactive = no such curve, though single readings can be large; an effect the other way counts as inactive or inconclusive.

Experiment [1] is described as follows: Quantitative High-Throughput drug screen in 47 multiple myeloma cell lines against the NCATS MIPE library collection: Karpas25_ECACC cell viability assay (AID 1918968; note: potency is the fitted concentration of half-maximal effect; nearly all actives have a fitted effect of over 35% in size). The essentials:
(§1)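 Steps: seed 500 cells per well; pin-transfer MIPE 4.0 library; incubate 48 h at 37C, 5% CO2, humidified; add CellTiter-Glo, 5 min room temperature; read luminescence.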

The nature of experiment [2]: Quantitative High-Throughput drug screen in 47 multiple myeloma cell lines against the NCATS MIPE library collection: KMS20_JCRB cell viability assay (AID 1918973). Note: nearly all actives have a fitted effect of over 45% in size. Note: potency is the fitted concentration of half-maximal effect. The gist of the method:
as §1

Experiment [3] can be described thus: Quantitative High-Throughput drug screen in 47 multiple myeloma cell lines against the NCATS MIPE library collection: KMS26_JCRB cell viability assay (AID 1918975). Note: nearly all actives have a fitted effect of over 45% in size. Note: potency is the fitted concentration of half-maximal effect. The essentials:
as §1

Experiment [4] is described as follows: Quantitative High-Throughput drug screen in 47 multiple myeloma cell lines against the NCATS MIPE library collection: MMM1_PLB cell viability assay (AID 1918976). Note: potency is the fitted concentration of half-maximal effect; nearly all actives have a fitted effect of over 35% in size. The essentials:
(§2)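 MIPE 4.0 approved/investigational drugs; 500 cells/well; 48 h 37 °C humidified 5% CO2; CTG luminescence readout; DMSO = 100%, media = 0% viability.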

Experiment [5] in a line: Quantitative High-Throughput drug screen in 47 multiple myeloma cell lines against the NCATS MIPE library collection: MOLP8_DSMZ cell viability assay (AID 1918977). Note: nearly all actives have a fitted effect of over 45% in size. Note: potency is the fitted concentration of half-maximal effect. The essentials:
as §2

Experiment [6] is described as follows: Quantitative High-Throughput drug screen in 47 multiple myeloma cell lines against the NCATS MIPE library collection: MM1R_ATCC cell viability assay (AID 1918981). Note: nearly all actives have a fitted effect of over 35% in size. Note: potency is the fitted concentration of half-maximal effect. The gist of the method: as §2
Experiment [7] can be described thus: Quantitative High-Throughput drug screen in 47 multiple myeloma cell lines against the NCATS MIPE library collection: LP1_DSMZ cell viability assay (AID 1918982). Note: nearly all actives have a fitted effect of over 35% in size. Note: potency is the fitted concentration of half-maximal effect. The gist of the method:
as §2

Experiment [8] in a line: Quantitative High-Throughput drug screen in 47 multiple myeloma cell lines against the NCATS MIPE library collection: KMS28PE_JCRB cell viability assay (AID 1918983). Note: nearly all actives have a fitted effect of over 35% in size. Note: potency is the fitted concentration of half-maximal effect. The essentials: as §2
A short description of experiment [9]: Quantitative High-Throughput drug screen in 47 multiple myeloma cell lines against the NCATS MIPE library collection: KMS34_JCRB cell viability assay (AID 1918985). Note: nearly all actives have a fitted effect of over 40% in size. Note: potency is the fitted concentration of half-maximal effect. The gist of the method:
as §2

Experiment [10] is described as follows: Quantitative High-Throughput drug screen in 47 multiple myeloma cell lines against the NCATS MIPE library collection: OCIMY7_PLB cell viability assay (AID 1918987). Note: potency is the fitted concentration of half-maximal effect; nearly all actives have a fitted effect of over 65% in size. The gist of the method: as §2
Experiment [11] is described as follows: Quantitative High-Throughput drug screen in 47 multiple myeloma cell lines against the NCATS MIPE library collection: KMS27_JCRB cell viability assay (AID 1918970). Note: nearly all actives have a fitted effect of over 30% in size. Note: potency is the fitted concentration of half-maximal effect. The essentials: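 CellTiter-Glo luminescence after 48 h drug exposure at 37 °C; 500 cells/well, 1536-well format, pin-tool compound addition; DMSO = 100%, media-only = 0% viability.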
Experiment [12] in a line: Quantitative High-Throughput drug screen in 47 multiple myeloma cell lines against the NCATS MIPE library collection: KMS12PE_JCRB cell viability assay (AID 1918972). Note: nearly all actives have a fitted effect of over 30% in size. Note: potency is the fitted concentration of half-maximal effect. The essentials: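 Approved and investigational drugs from MIPE 4.0 were added by pin tool to 500 cells per well. After 48 hours at 37C, ATP-based CellTiter-Glo luminescence indicated remaining viability.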

Experiment [13] in a line: Quantitative High-Throughput drug screen in 47 multiple myeloma cell lines against the NCATS MIPE library collection: OCIMY1_PLB cell viability assay (AID 1918979). Note: nearly all actives have a fitted effect of over 35% in size. Note: potency is the fitted concentration of half-maximal effect. The essentials:
as §2

Experiment [14] can be described thus: Quantitative High-Throughput drug screen in 47 multiple myeloma cell lines against the NCATS MIPE library collection: H1112_PLB cell viability assay (AID 1918967; note: nearly all actives have a fitted effect of over 30% in size). The gist of the method:
as §1

Experiment [15] in a line: Quantitative High-Throughput drug screen in 47 multiple myeloma cell lines against the NCATS MIPE library collection: NCIH929_DSMZ cell viability assay (AID 1918978). Note: nearly all actives have a fitted effect of over 35% in size. Note: potency is the fitted concentration of half-maximal effect. The essentials: as §2
Experiment [16] in a line: Quantitative High-Throughput drug screen in 47 multiple myeloma cell lines against the NCATS MIPE library collection: MM1S_ATCC cell viability assay (AID 1918980). Note: nearly all actives have a fitted effect of over 45% in size. Note: potency is the fitted concentration of half-maximal effect. The essentials: as §2
Experiment [17] is described as follows: Quantitative High-Throughput drug screen in 47 multiple myeloma cell lines against the NCATS MIPE library collection: OCIMY5_PLB cell viability assay (AID 1918988). Note: nearly all actives have a fitted effect of over 65% in size. Note: potency is the fitted concentration of half-maximal effect. The essentials:
as §2

Experiment [18] is described as follows: Quantitative High-Throughput drug screen in 47 multiple myeloma cell lines against the NCATS MIPE library collection: KMS12BM_JCRB cell viability assay (AID 1918971). Note: nearly all actives have a fitted effect of over 35% in size. Note: potency is the fitted concentration of half-maximal effect. The essentials: as §1
The nature of experiment [19]: Quantitative High-Throughput drug screen in 47 multiple myeloma cell lines against the NCATS MIPE library collection: KMS21BM_JCRB cell viability assay (AID 1918974). Note: potency is the fitted concentration of half-maximal effect. As to conditions: ATP luminescence, 48 h; viability: at 45.8 µM (top of the series) unless noted. The essentials:
as §1

Experiment [20] can be described thus: Quantitative High-Throughput drug screen in 47 multiple myeloma cell lines against the NCATS MIPE library collection: L363_DSMZ cell viability assay (AID 1918984). Note: nearly all actives have a fitted effect of over 40% in size. Note: potency is the fitted concentration of half-maximal effect. The essentials:
as §2

For the compound `CCOc1cc(C(=O)Nc2ccc(Cl)c(-c3nc4ccccc4[nH]3)c2)cc(OCC)c1OCC`, the Potency was 10.5 µM (active) in experiment [1]; 1.48 µM (active) in experiment [2]; 20.9 µM (active) in experiment [4]; 13.2 µM (active) in [6]; 14.8 µM (active) in experiment [7]; 0.418 µM (active) in experiment [10]. For the same compound, the Potency entry in experiment [3], in [5], in experiment [8] and in [9] was “inactive” throughout.

For `CC1(C)CNc2cc(NC(=O)c3cccnc3NCc3ccncc3)ccc21`, the Potency was 2.09 µM (active) in [1], 4.18 µM (active) in experiment [12], 20.9 µM (active) in experiment [6] and 0.372 µM (active) in experiment [10]. Besides, the Potency result in experiment [11] and in [13] was “inactive” in each case.

As to `C1COC(NC(C2CC2)C2CC2)=N1`, the Potency result in experiment [14], in [2], in [3], in experiment [15], in experiment [16] and in experiment [7] was “inactive” each time. In addition, the Potency entry in [17] is “inactive”.

As to `COc1ccc(-c2ccc3c(N4CCOCC4)nc(N4C[C@@H](C)O[C@@H](C)C4)nc3n2)cc1CO`, the Potency is 0.743 µM (active) in experiment [1]; 0.187 µM (active) in experiment [11]; 0.0833 µM (active) in experiment [18]; 2.35 µM (active) in experiment [12]; 0.235 µM (active) in experiment [2]; 0.833 µM (active) in experiment [19]. Also, the Potency in [3] is 2.96 µM (active); in [4], 0.105 µM (active); in experiment [5], 1.05 µM (active); in experiment [15], 0.187 µM (active); in [13] it was 4.69 µM (active); in experiment [16], 0.469 µM (active). Moreover, the Potency in experiment [6] is 0.833 µM (active); in [7], 0.059 µM (active); in experiment [20], 0.235 µM (active); in experiment [9] it was 0.469 µM (active).

Turning to `COc1cc(Oc2ccnc3cc(OC)c(OC)cc23)ccc1NC(=O)NC(C)c1nccs1` (stereo unspecified), the Potency in [1] was 23.5 µM (active); in [11], 5.9 µM (active); in experiment [4], 16.6 µM (active); in [6], 18.7 µM (active). The Potency result in [5] and in experiment [15] was “inactive” each time.

On to `CN(C)c1ccc(Nc2nc(N)n(C(=O)c3c(F)cccc3F)n2)cc1`, for which the Potency in experiment [1] is 26.4 µM (active); in [11], 23.5 µM (active); in [12] it was 16.6 µM (active); in [19] it was 2.35 µM (active); in [15] it was 26.4 µM (active); in [16] it was 14.8 µM (active). Also, the Potency in experiment [6] is 18.7 µM (active); in experiment [7], 16.6 µM (active); in [20], 20.9 µM (active); in [9] it was 2.35 µM (active); in [10], 2.35 µM (active); in experiment [17] it was 11.8 µM (active). Further, in [13], the Potency entry was “inactive”.

Take `CCCC(CCC)C(=O)O`: the Potency result in experiment [11], in [18], in experiment [12], in experiment [3], in [5] and in experiment [15] was “inactive” in each case. For the same compound, the Potency result in [13], in experiment [6], in [7], in [8] and in experiment [9] was “inactive” in each case.

`CS(=O)(=O)c1cccc(CNc2nc(Nc3ccc4c(c3)CCC(=O)N4)ncc2C(F)(F)F)c1`: the Potency is 4.69 µM (active) in [12]; 14.8 µM (active) in experiment [2]; 18.7 µM (active) in [3]; 23.5 µM (active) in [4]; 10.5 µM (active) in experiment [15]; 16.6 µM (active) in [13]. Further, the Potency is 18.7 µM (active) in [16]; 20.9 µM (active) in [6]; 18.7 µM (active) in experiment [7]; 6.62 µM (active) in experiment [20]; 14.8 µM (active) in experiment [10]; 18.7 µM (active) in [17].

For `O=C1[C@H](Cc2ccc(O)cc2)N2C(=O)CCN(C(=O)NCc3ccccc3)[C@H]2CN1Cc1cccc2ccccc12`, the Potency was 4.18 µM (active) in experiment [18]; 7.43 µM (active) in experiment [3]; 3.72 µM (active) in [15]; 16.6 µM (active) in [13]; 3.72 µM (active) in experiment [16]; 3.32 µM (active) in experiment [6]. The Potency in [8] was 9.35 µM (active); in experiment [17], 4.18 µM (active). The Potency entry in experiment [12] and in [20] was “inactive” throughout.

Consider `CN(C)C(=O)c1ccc(S(=O)(=O)c2ccc(NC(=O)[C@@](C)(O)C(F)(F)F)c(Cl)c2)cc1`, for which the Potency in [11] was 14.8 µM (active); in experiment [6], 14.8 µM (active); in experiment [20] it was 10.5 µM (active); in experiment [10], 11.8 µM (active). For the same compound, the Potency result in experiment [5] and in [13] was “inactive” each time.

On to `Nc1ncnc2nc(-c3ccc(N4CCOCC4)nc3)cc(-c3cccc(Br)c3)c12`, for which the Potency entry in experiment [11], in experiment [12], in experiment [3] and in experiment [13] was “inactive” in each case. Moreover, the Potency was 14.8 µM (active) in experiment [15], 23.5 µM (active) in experiment [16] and 16.6 µM (active) in experiment [17].

Take `CN[C@@H](C)C(=O)N[C@H]1CCCC[C@H]2CC[C@@H](C(=O)N[C@@H](c3ccccc3)c3cn(CCCCc4ccc(CCCCn5cc([C@@H](NC(=O)[C@@H]6CC[C@@H]7CCCC[C@H](NC(=O)[C@H](C)NC)C(=O)N76)c6ccccc6)nn5)cc4)nn3)N2C1=O`: the Potency in experiment [11] was 18.7 µM (active); in [12], 4.69 µM (active); in [2], 4.18 µM (active); in experiment [15], 8.33 µM (active); in experiment [16], 18.7 µM (active); in experiment [10], 0.001 µM (active). Besides, in experiment [17], the Potency is 16.6 µM (active). The Potency result in [18], in experiment [5], in experiment [13], in experiment [8] and in experiment [9] was “inactive” in each case.
